According to the antibiotic and cytotoxicity screens of Wong et al. (2023):
The campaign covered roughly 39,000 compounds. About 500 (1.3%) were called active. The list comes from a sample in which actives are over-represented; it also holds similar structures and randomly drawn compounds.

System: S. aureus RN4220
Assay: growth inhibition call (relative growth <= 0.2)
Conditions: 50 µM

Compound	growth inhibition call
Nc1ncnc2c1ncn2[C@@H]1O[C@H](CO)[C@@H](O)[C@@H]1O	inactive
C[C@@H]1CN([C@@H](C)CO)S(=O)(=O)c2ccc(C#Cc3ccc(F)cc3)cc2O[C@@H]1CN(C)C(=O)CN(C)C	inactive
CO/N=C(\C(=O)N[C@@H]1C(=O)N2C(C(=O)O[C@@H](C)OC(C)=O)=C(COC(N)=O)CS[C@H]12)c1ccco1	inactive
Cc1noc(C)c1NC(=O)Nc1cccc2c1O[C@H](CN(C)S(=O)(=O)c1cn(C)cn1)[C@H](C)CN([C@@H](C)CO)C2=O	inactive
O=C(C[C@@H]1CC[C@H](NC(=O)Cc2ccccn2)[C@H](CO)O1)NCCCN1CCOCC1	inactive
C[C@@H]1CN([C@@H](C)CO)C(=O)c2cc(NC(=O)Nc3ccc(F)cc3)ccc2O[C@@H](C)CCCCO[C@@H]1CN(C)C(=O)Cc1ccccc1	inactive
Cc1noc(C)c1S(=O)(=O)N(C)C[C@@H]1Oc2ccc(NC(=O)C3CC3)cc2CC(=O)N([C@@H](C)CO)C[C@@H]1C	inactive
CC1(C)SC2C(NC(=O)C(NC(=O)N3CCNC3=O)c3ccccc3)C(=O)N2C1C(=O)[O-].[Na+] (stereo not given)	active
NNC(=O)c1nc(-c2ccccc2)no1	inactive
Cc1cc(=O)c(C(=O)N[C@@H](C(=O)N[C@@H]2C(=O)N3C(C(=O)O)=C(CSc4nnnn4C)CS[C@H]23)c2ccc(O)cc2)c[nH]1	active
O=C(C[C@@H]1CC[C@@H]2[C@H](COC[C@@H](O)CN2C(=O)Nc2ccc(Cl)c(Cl)c2)O1)NCc1ccc(Cl)c(Cl)c1	inactive
[N-]=[N+]=NCCOCCNC(=O)CCCOc1ccc(CS(=O)c2nnc(-c3ccc(F)cc3)o2)nc1 (stereo not given)	active
Cc1ccc(S(=O)(=O)Nc2cccc3c2O[C@H](CN(C)C(=O)Nc2cccc4ccccc24)[C@@H](C)CN([C@@H](C)CO)C3=O)cc1	inactive
C[C@@H]1CCCCO[C@@H](CN(C)CC2CC2)[C@H](C)CN([C@@H](C)CO)C(=O)c2cc(NC(=O)Nc3ccc(C(F)(F)F)cc3)ccc2O1	inactive
COc1ccc(C#Cc2ccc3c(c2)O[C@@H](CN(C)S(=O)(=O)c2ccccc2F)[C@H](C)CN([C@H](C)CO)S3(=O)=O)cc1	inactive
CC(C)=CCC[C@]1(C)[C@@H](CC=C(C)C)C[C@]2(CC=C(C)C)C(=O)C(CC=C(C)C)=C(O)[C@@]1(C(=O)C(C)C)C2=O	active
O=C(C[C@@H]1CC[C@H]2[C@@H](COC[C@@H](O)CN2C(=O)Nc2ccc(Cl)cc2)O1)NCCc1ccncc1	inactive
CO[C@@H]1[C@@H](O[C@@H]2O[C@H](C)[C@@H](O[C@H]3C[C@@](C)(O)[C@@H](O)[C@H](C)O3)[C@H](N(C)C)[C@H]2O)[C@@H](CC=O)C[C@@H](C)[C@@H](O[C@H]2CC[C@H](N(C)C)[C@@H](C)O2)/C=C/C=C/CC(C)OC(=O)C[C@H]1OC(C)=O (stereo not given in full)	inactive
COCC#Cc1ccc2c(c1)O[C@H](CN(C)C(=O)c1ccccc1F)[C@H](C)CN([C@H](C)CO)S2(=O)=O	inactive
O=C(C[C@@H]1CC[C@@H]2[C@H](COC[C@H](O)CN2C(=O)Nc2ccc(Cl)cc2)O1)NCCc1ccncc1	inactive
COc1ccc2c3c([nH]c2c1)[C@H](CO)N(C[C@]13CN(Cc2cc(on2)-c2ccccc2)C1)C(=O)Nc1ccc(cc1)F	inactive
Brc1ccc(CSc2c[nH]c3ccccc23)cc1	active

Compound	growth inhibition call
C[C@H](CO)N1C[C@H](C)[C@H](CN(C)Cc2ccncc2)Oc2ccc(NC(=O)Nc3ccc(C(F)(F)F)cc3)cc2C1=O	inactive
CO[C@H]1C[C@@H](O[C@@H]2/C(C)=C/C[C@@H]3C[C@@H](C[C@]4(CC[C@H](C)[C@@H](C5CCCCC5)O4)O3)OC(=O)[C@@H]3C=C(C)/C(=N/O)[C@H]4OC/C(=C\C=C\[C@@H]2C)[C@]43O)O[C@@H](C)[C@@H]1O	inactive
COc1ccc(CCN2C(=O)[C@@]3(Cc4ccccc42)c2ccccc2C(=O)N(C2CCCCC2)[C@H]3c2ccc(CO)cc2)cc1	inactive
Cc1noc(C)c1NC(=O)Nc1ccc2c(c1)C(=O)N([C@@H](C)CO)C[C@H](C)[C@H](CN(C)C(=O)Nc1ccc(C(F)(F)F)cc1)O2	active
C[C@@H]1CCCCO[C@@H](CN(C)C(=O)Nc2ccc3c(c2)OCO3)[C@@H](C)CN([C@@H](C)CO)C(=O)c2cc(NC(=O)Cc3ccccc3)ccc2O1	inactive
CC(=O)Oc1cc2c(c(C)c1OC(C)=O)CC=C1[C@@]2(C)CC[C@@]2(C)[C@H]3C[C@](C)(C(=O)O)CC[C@]3(C)CC[C@]12C	active
C[C@H]1CN([C@@H](C)CO)C(=O)c2cccc(NC(=O)Nc3ccc(C(F)(F)F)cc3)c2O[C@@H]1CN(C)C(=O)Nc1ccc(F)cc1	inactive
C[C@H]1CN([C@@H](C)CO)C(=O)c2c(c3ccccc3n2C)-c2ccccc2CO[C@H]1CN(C)Cc1ccc(C(=O)O)cc1	inactive
COc1cccc(-c2cn(CC[C@H]3CC[C@H](NC(=O)CN(C)C)[C@@H](CO)O3)nn2)c1	inactive
COC(=O)c1c2oc(c1C(=O)OC)C(=O)N[C@H](Cc1ccccc1)Cn1cc(nn1)[C@@H](Cc1ccccc1)NC(=O)N[C@@H](COC(=O)NCCCCCC(=O)NO)CC2	inactive
CS(=O)(=O)N1[C@@H]2c3ccc(-c4cccc(F)c4)c(=O)n3C[C@H]1[C@H](CO)[C@H]2C(=O)N1CCOCC1	inactive
C[C@H]1CCCCO[C@H](CN(C)C(=O)Cc2ccccc2)[C@@H](C)CN([C@@H](C)CO)C(=O)c2cc(NC(=O)Nc3ccc(F)cc3)ccc2O1	inactive
C[C@@H]1CN([C@H](C)CO)C(=O)c2cccc(NS(=O)(=O)c3ccccc3)c2O[C@H]1CN(C)C(=O)Nc1cccc2ccccc12	inactive
Cc1noc(C)c1NC(=O)N(C)C[C@@H]1Oc2ccc(NS(=O)(=O)c3cn(C)cn3)cc2CC(=O)N([C@H](C)CO)C[C@@H]1C	inactive
O=c1[nH]c(=O)c2cc(Br)ccc2[nH]1	inactive
CC[C@@H](C)CCCCC(=O)N[C@@H](CCN)C(=O)N[C@H](C(=O)N[C@@H](CCN)C(=O)N[C@H]1CCNC(=O)[C@H]([C@@H](C)O)NC(=O)[C@H](CCN)NC(=O)[C@H](CCN)NC(=O)[C@H](CC(C)C)NC(=O)[C@@H](Cc2ccccc2)NC(=O)[C@@H](CCN)NC1=O)[C@@H](C)O	inactive
CCc1nc2ccc(C(=O)NC3CCN(Cc4ccccc4)CC3)cn2c1N(C)Cc1cc2ccccc2s1	inactive
O=C(N[C@@H](c1ccc(-c2ccccc2)cc1)c1cnccn1)C1CCN(Cc2ccc(Oc3ccccc3)cc2)CC1	inactive
C[C@@H]1CCCCO[C@@H](CN(C)Cc2ccccc2)[C@H](C)CN([C@H](C)CO)C(=O)c2cc(NC(=O)Nc3ccccc3)ccc2O1	inactive
C[C@H](CO)N1C[C@H](C)[C@@H](CN(C)Cc2ccncc2)Oc2c(NS(=O)(=O)c3cn(C)cn3)cccc2C1=O	inactive
C[C@H](CO)N1C[C@H](C)[C@H](CN(C)Cc2ccncc2)Oc2ccc(NC(=O)Nc3cccc4ccccc34)cc2CC1=O	inactive
Cc1onc(-c2ccccc2Cl)c1C(=O)NC1C(=O)N2C1SC(C)(C)C2C(=O)[O-].[Na+] (stereo not given)	active

Compound	growth inhibition call
C[C@H](CO)N1C[C@H](C)[C@@H](CN(C)C(=O)C2CCOCC2)Oc2ncc(C#Cc3ccccc3F)cc2C1=O	inactive
COc1cc(C(C)=O)ccc1O	inactive
Cc1noc(C)c1NC(=O)N(C)C[C@@H]1OCCCC[C@@H](C)Oc2ccc(NC(=O)Nc3ccc(F)cc3)cc2C(=O)N([C@@H](C)CO)C[C@H]1C	inactive
CN(C)CCN(Cc1ccccc1)c1ccccn1.O=C(O)CC(O)(CC(=O)O)C(=O)O	inactive
Cc1ccc(N(c2ccc(C)cc2)c2cccnc2)cc1	active
Cc1cc(C2CCCCC2)n(O)c(=O)c1.NCCO	active
Cc1nccn1-c1ccc(CN)cc1	inactive
Cc1ccc(S(=O)(=O)O)cc1.NC1CCN(c2nc3c(cc2F)c(=O)c(C(=O)O)cn3-c2ccc(F)cc2F)C1.O (stereo not given)	inactive
COc1ccc(Nc2ccc(-c3ccncc3)s2)cc1Cl	inactive
Cc1cc(C(C)(C)CC(C)(C)C)ccc1OCCOCC[N+](C)(C)Cc1ccccc1.[Cl-]	active
COc1ccc(S(=O)(=O)N(C)C[C@@H]2Oc3c(NC(=O)Nc4c(C)noc4C)cccc3C(=O)N([C@@H](C)CO)C[C@H]2C)cc1	inactive
Cc1nn(C)cc1NC(=O)C[C@H]1CC[C@@H]2[C@H](COc3ccc(NC(=O)C4CCOCC4)cc3C(=O)N2C)O1	inactive
Cc1ccc2nc([C@H](N)C(C)C)[nH]c2c1	inactive
N#C/C(=C\c1ccc(C(F)(F)F)cc1)c1c[nH]c2ccccc12	inactive
O=C(C[C@@H]1CC[C@@H]2[C@H](COC[C@@H](O)CN2C(=O)Nc2cccc(Cl)c2)O1)NCc1ccccc1F	active
CS(=O)(=O)N1C[C@@H](O)COC[C@H]2O[C@H](CC(=O)NCc3ccccc3)CC[C@@H]21	inactive
O=C(NCC(=O)N1CC[C@H](N[C@H]2CC[C@@](O)(c3ccc(-c4ncccn4)cn3)CC2)C1)c1cccc(C(F)(F)F)c1	inactive
CC(C)(c1cc(Br)c(O)c(Br)c1)c1cc(Br)c(O)c(Br)c1	active
CN[C@@H]1[C@@H](O[C@H]2O[C@H](CO)[C@@H](N)[C@H](O)[C@H]2O)O[C@H]2C[C@@H](N)[C@H](O[C@H]3[C@H](O)[C@@H](O)[C@H](N)C[C@@H]3N)O[C@@H]2[C@@H]1O	inactive
C[C@@H]1CCCCO[C@H](CN(C)C(=O)Nc2ccc3c(c2)OCO3)[C@H](C)CN([C@H](C)CO)C(=O)c2cc(NS(=O)(=O)c3ccc(F)cc3)ccc2O1	inactive
CC(C)NC(=O)N(C)C[C@@H]1Oc2ccc(NC(=O)CCCN(C)C)cc2CC(=O)N([C@@H](C)CO)C[C@H]1C	inactive
